Assay results reported in PubChem BioAssay AID1159580 (chemical genetic matrix, 2015).
Where “and” joins values, the source holds several entries; their conditions need not be identical. Equal values may be shown once. About 2,000 (36%) of roughly 5,500 compounds were called active. Another 18% or so got no clear call; they are omitted. Cut-off read from the data, not from the text of the source: active = normalized growth mostly below about 0.91 (no sharp cut-off); inconclusive = no clear call, values can overlap the other calls; inactive = mostly above about 0.92. This is one part of the list.

Test: chemical genetic growth profiling, strain panel (AID 1159580);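 note: tested at 20 µM; growth read once vehicle control cultures reached saturation at 30 °C; 1 = growth at the plate median or of vehicle wells; lower values mean less growth of the strain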
Conditions: S. cerevisiae deletion strains, growth OD

Measured: normalized growth

CNC(=O)CSP(=S)(OC)OC
inactive: locus YAL013W, strain DEP1, active compounds read low 1.02 | locus YAL021C, strain ccr4, active compounds read low 1.01 | locus YAL026C, strain drs2, active compounds read low 1.01 | locus YAL030W, strain snc1, active compounds read low 1.01 | locus YBL061C, strain skt5, active compounds read low 1.03 | locus YBR009C, strain hhf1, active compounds read low 0.999 | locus YBR021W, strain FUR4, active compounds read low 0.994 | locus YBR023C, strain chs3, active compounds read low 1.03 | locus YBR171W, strain sec66, active compounds read low 1.03 | locus YBR229C, strain ROT2, active compounds read low 1.01 | locus YBR231C, strain swc5, active compounds read low 1.01 | locus YBR279W, strain paf1, active compounds read low 1.01 | locus YCL011C, strain gbp2, active compounds read low 1.02 | locus YCL016C, strain dcc1, active compounds read low 1.02 | locus YCL029C, strain bik1, active compounds read low 1.01 | locus YCL061C, strain MRC1, active compounds read low 1.01 | locus YCL069W, strain vba3, active compounds read low 1.02 | locus YCR088W, strain abp1, active compounds read low 1.01 | locus YDL005C, strain med2, active compounds read low 1.03 | locus YDL035C, strain GPR1, active compounds read low 1.02 | locus YDL040C, strain nat1, active compounds read low 1.02 | locus YDL074C, strain BRE1, active compounds read low 0.971 | locus YDL101C, strain DUN1, active compounds read low 1 | locus YDL134C, strain PPH21, active compounds read low 1 | locus YDL185W, strain tfp1, active compounds read low 1.03 | locus YDL192W, strain arf1, active compounds read low 1.02 | locus YDR001C, strain nth1, active compounds read low 1.01 | locus YDR069C, strain doa4, active compounds read low 1.02 | locus YDR101C, strain arx1, active compounds read low 1.02 | locus YDR137W, strain rgp1, active compounds read low 1.03 | locus YDR150W, strain NUM1, active compounds read low 1.01 | locus YDR159W, strain sac3, active compounds read low 1.02 | locus YDR162C, strain NBP2, active compounds read low 1.01 | locus YDR195W, strain ref2 0.99 | locus YDR297W, strain sur2, active compounds read low 1.01 | locus YDR318W, strain mcm21, active compounds read low 1.02 | locus YDR334W, strain swr1, active compounds read low 1.02 | locus YDR335W, strain msn5, active compounds read low 1.01 | locus YDR388W, active compounds read low 1.02 | locus YDR392W, strain spt3, active compounds read low 1.01 | locus YDR502C, strain sam2, active compounds read low 1.02 | locus YEL003W, strain gim4, active compounds read low 1.01 | locus YEL037C, strain rad23, active compounds read low 1.02 | locus YEL061C, strain CIN8 (second series), active compounds read low 1.01 | locus YEL061C, strain CIN8, active compounds read low 1.01 | locus YER015W, strain faa2, active compounds read low 1.02 | locus YER016W, strain bim1, active compounds read low 1.02 | locus YER110C, active compounds read low 1.02 | locus YER111C, strain swi4, active compounds read low 1.01 | locus YER155C, strain BEM2 (second series), active compounds read low 1.02 | locus YER155C, strain BEM2, active compounds read low 1.01 | locus YER167W, strain BCK2, active compounds read low 1.01 | locus YFR010W, strain ubp6, active compounds read low 1.01 | locus YGL078C, strain dbp3, active compounds read low 1.02 | locus YGL086W, strain mad1, active compounds read low 1.01 | locus YGL167C, strain pmr1, active compounds read low 1.02 | locus YGL173C, strain kem1, active compounds read low 1.02 | locus YGL227W, strain vid30, active compounds read low 1.01 | locus YGL240W, strain doc1, active compounds read low 1 | locus YGL248W, strain PDE1, active compounds read low 1 | locus YGL253W, strain hxk2, active compounds read low 1.03 | locus YGR078C, strain PAC10, active compounds read low 1.02 | locus YGR135W, strain pre9, active compounds read low 1.01 | locus YGR229C, strain SMI1, active compounds read low 1.03 | locus YGR252W, strain gcn5, active compounds read low 0.995 | locus YHR013C, strain ard1, active compounds read low 1.01 | locus YHR027C, strain rpn1, active compounds read low 1.02 | locus YHR030C, strain SLT2, active compounds read low 1.03 and 1.08 | locus YHR079C, strain IRE1 (second series), active compounds read low 1.02 | locus YHR079C, strain IRE1, active compounds read low 1.04 | locus YHR094C, strain hxt1, active compounds read low 1.02 | locus YHR129C, strain ARP1, active compounds read low 1.01 | locus YHR142W, strain chs7, active compounds read low 1.03 | locus YHR200W, strain rpn10, active compounds read low 1.02 | locus YIL066C, strain RNR3, active compounds read low 1.04 | locus YIL073C, strain SPO22, active compounds read low 1.09 | locus YIL125W, strain kgd1, active compounds read low 1.01 | locus YIR030C, strain dcg1, active compounds read low 1.03 | locus YJL092W, strain hpr5, active compounds read low 1.01 | locus YJL095W, strain BCK1 (second series), active compounds read low 1.03 | locus YJL095W, strain BCK1, active compounds read low 1 and 1.08 | locus YJL115W, strain asf1, active compounds read low 1.01 | locus YJL129C, strain trk1, active compounds read low 1.03 | locus YJL134W, strain LCB3, active compounds read low 1 | locus YJL154C, strain vps35, active compounds read low 1.01 | locus YJL164C, strain tpk1, active compounds read low 1.02 | locus YJL166W, strain qcr8, active compounds read low 1 | locus YJL168C, strain set2, active compounds read low 1.02 | locus YJL187C, strain SWE1 (second series), active compounds read low 1.02 | locus YJR043C, strain POL32, active compounds read low 0.998 | locus YJR066W, strain TOR1, active compounds read low 0.992
